Glioma ERSR ind – ER stress response induction in glioma. U87-MG GRP78 promoter luciferase reporter, 16 h. Potency, µM, for inactives: at the highest dose activation, hits mostly activators. hit rate 0.02% among 420,000; active means well fitted activation curve with a large enough effect; inconclusive means small, poorly fitted or top-dose-only effect; inactive means no such curve, though single readings can be large or run the other way; further: potency means the concentration at half of the fitted maximal effect; series mostly up to about 76 µM; % of control where 0% means no effect; nearly all actives have a fitted effect of over 35% in size
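Stably transfected U87-MG glioma cells carrying a GRP78-based luciferase sensor; 16 h compound incubation. Luminescence end-point read 10 min after Bright-Glo addition at room temperature.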
KCNH2 3.1 inh – KCNH2 3.1 (human) potassium channel inhibition; U2OS KCNH2 3.1, thallium flux FluxOr; active compounds read low; activity change, % (tested at about 1.8 µM); hit rate 0.95% among 340,000; AID 720553;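 active means maximum activity change below -70%; inconclusive means maximum activity change from -70% to -50%; inactive means maximum activity change above -50%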;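 further: thallium influx rate constant from kinetic fluorescence after stimulation buffer; on the % scale 0 is the no-effect control and ±100 the full control effect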
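FluxOr-based Tl+ influx in U2OS cells transduced with KCNH2 3.1 virus; rate constants normalized to DMSO controls.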
TRPML1 ag – agonists of human TRPML1 channel. TRPML1-expressing cells, Ca2+ dye fluorescence, FDSS. activation, % (test concentration not listed). hit rate 0.12% among 410,000. Q9GZU1; in the data active means activation above about 50%; inconclusive means mostly about 30% to 49%; further: 0% is about no effect
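In this qHTS format, compounds were pin-transferred onto Ca8-dye-loaded TRPML1-DL cells induced with Tet overnight, and intracellular Ca2+ fluorescence was recorded kinetically for 110 s after a 10 s baseline. A subsequent 4uM final 54-4 (EC80) addition followed by a second 110 s read served as the antagonist phase.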
TSG101-PTAP inh – blocks PTAP/TSG101 interaction to inhibit HIV-1 budding | Q99816 | Fluorescence polarization, FITC-PTAP peptide / Tsg101 binding | Potency, µM (doses to about 115 µM), for inactives: top-dose activity change, negative = inhibition, actives largely listed as inhibitors | 340,000 tested, under 10 active | AID 493005; active means well fitted inhibition curve with a large enough effect in the main read-out, with a control signal flat, not every such curve was filed as active; inconclusive means small, poorly fitted or top-dose-only effect, or effect the other way, or a change in a side signal; inactive means no such curve, though single readings can be large or run the other way; further: potency means the concentration at half of the fitted maximal effect; % of control where 0% means no effect
Target sequence (Q99816 whole entry, looked up): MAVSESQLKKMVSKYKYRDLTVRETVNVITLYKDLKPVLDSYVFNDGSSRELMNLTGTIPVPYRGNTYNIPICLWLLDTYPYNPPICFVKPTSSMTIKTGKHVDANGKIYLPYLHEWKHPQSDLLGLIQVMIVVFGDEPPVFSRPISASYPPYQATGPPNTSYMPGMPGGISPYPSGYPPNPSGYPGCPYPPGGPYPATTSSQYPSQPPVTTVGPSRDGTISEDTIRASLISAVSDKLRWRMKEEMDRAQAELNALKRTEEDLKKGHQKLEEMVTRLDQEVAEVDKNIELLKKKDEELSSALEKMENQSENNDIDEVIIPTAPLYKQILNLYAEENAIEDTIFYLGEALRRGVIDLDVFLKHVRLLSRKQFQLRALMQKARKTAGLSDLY
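Compounds were pin-transferred onto Tsg101 binding domain (10 uM final) in HEPES pH 7.5 buffer, then FITC-PTAP peptide was added at 50 nM final. After 20 min at RT, polarization reported peptide displacement across a qHTS concentration series.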
hERG WT inh – blocks the wildtype human KCNH2 potassium channel | hit rate 0.37% among 340,000 | activity change, % at 1.84 µM | U2OS, BacMam KCNH2, thallium flux FluxOr; active compounds read low | Q12809 | AID 720551;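 active means maximum activity change below -70%; inconclusive means maximum activity change between -70% and -50%; inactive means maximum activity change above -50%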; further: on the % scale 0 is the no-effect control and ±100 the full control effect
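U2OS cells transduced with wild-type KCNH2 virus are loaded with FluxOr dye for 45 min, and thallium flux is measured in kinetic reads before and after stimulation buffer. Rate constants are normalized to DMSO controls.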
TRPML1 blocker – human mucolipin-1 channel inhibition; Q9GZU1; TRPML1-inducible cells, Ca2+ dye fluorescence, FDSS; active compounds read low; inhibition of EC80 agonist-evoked calcium signal; activity change, negative = inhibition, % (concentration not given with the values); hit rate 0.02% among 390,000; AID 624415; in the data active means activity change below about -50%; inconclusive means between about -30% and that limit;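 further: stimulus is agonist 54-4 at its EC80 concentration; on the % scale 0 is the no-effect control and ±100 the full control effect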
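Tet-induced TRPML1-DL cells loaded with Ca8 no-wash calcium dye were read kinetically on FDSS. Compound addition was followed by EC80 agonist 54-4 (4 uM final); inhibition was read over 110 s.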
Starred values were filed as active, the others as inactive; u = inconclusive; x = not tested or not shown. Hits are enriched below; roughly 1% of the tested compounds scored in any of these assays.

SMILES	Glioma ERSR ind	KCNH2 3.1 inh	TRPML1 ag	TSG101-PTAP inh	hERG WT inh	TRPML1 blocker
CCCCCc1cc(=O)oc2c(C(CCN3CCCC3)c3ccc4c(c3)OCO4)c(OC)cc(OC)c12 (stereo not drawn)	-12.8%	x	0.8	x	x	1.4
CCCOc1ccc(S(=O)(=O)NCCCN2CCOCC2)c2ccccc12	-5.4%	-13.3	-0.1	-4.1%	-206.4*	-5.2
Cn1c(N)c(C(=O)CCl)c(=O)n(Cc2ccccc2)c1=O	-8.1%	-115.9*	-0.6	0.4%	-3.6	-5.7
O=c1c2ccccc2[nH]c(=S)n1CCCN1CCC(Cc2ccccc2)CC1	-6.2%	-76.3*	2.1	-6.2%	-14.0	25.3
FC(F)(F)Oc1ccc(Nc2nc(N3CCOCC3)nc(N3CCOCC3)n2)cc1	0.1%	-77.2*	1.9	-2.8%	11.5	25.7
CC1(C)CC(Nc2ccc(C(F)(F)F)cc2[N+](=O)[O-])CC(C)(C)N1	-1.9%	-22.3	0.6	-3.4%	46.2	-12.1
CN(C)CCCN(C(=O)/C=C/c1cccs1)c1nc2c(F)cccc2s1	-13.5%	-116.6*	5.0	2.1%	-44.5	-9.7
COc1ccc(S(=O)(=O)N2CCC(n3cnc4cc(C(F)(F)F)ccc43)CC2)cc1	-5.6%	-85.8*	0.4	-1.7%	-87.3*	32.5
Cc1cccc(-c2cc3c(nn2)-c2ccccc2C3=O)c1	9.8%	4.8	2.7	-2.1%	-7.7	19.6
O=C(/C=C/c1ccccn1)NCC1Cc2cccc(-c3ncccn3)c2O1 (stereo not drawn)	0.0%	x	x	x	x	x
COc1cccc(NC(=O)NCCCN2CCN(c3ccc(F)cc3)CC2)c1	-5.0%	-82.0*	0.3	0.2%	-37.9	-8.6
CN(C)CC(O)c1ccc(C=Cc2ccc(Cl)cc2)cc1 (stereo not drawn)	2.3%	-110.4*	1.1	-0.1%	0.0	13.8
COc1cccc(CC2(CO)CCCN(Cc3c(C)cc(C)cc3-n3cccn3)C2)c1 (stereo not drawn)	-3.9%	-101.6*	2.4	1.5%	-124.0*	1.5
CCC(C(=O)N(C(C)C)C(C)C)c1ccccc1 (stereo not drawn)	-5.6%	-145.6*	-0.6	-4.3%	-1.7	12.0
COC(=O)CSc1nnc(C)n1-c1ccc(C)cc1	1.6%	1.6	0.6	-3.3%	-1.6	5.4
COc1ccc(CNC(=O)CCCn2ncn3c(cc4occc43)c2=O)cc1	-6.3%	-114.2*	0.3	0.6%	2.4	-7.5
CC1(C)Cc2c(C#N)c(SCCO)nc(N3CCOCC3)c2CO1	-3.9%	1.4	-0.7	2.1%	-4.5	-24.8
CC(C)(C)n1ncc2c(=O)n(Cc3ccccc3Cl)cnc21	4.9%	x	2.3	x	x	-0.7
N=c1sccn1CC(=O)Nc1cccc(S(=O)(=O)N2CCCCCC2)c1	-2.0%	-70.9*	0.6	-5.5%	x	11.3
O=C(COc1ccc(/C=N/NS(=O)(=O)c2ccccc2)cc1)N1CCOCC1	-3.1%	9.8	1.2	-2.0%	3.5	15.7
CCCc1ncc(C(O)c2ccccc2OC)n1C (stereo not drawn)	-4.2%	7.0	-0.7	-3.2%	-201.1*	12.0
CC(=O)Nc1ccccc1NS(=O)(=O)c1ccc(Cl)cc1	-4.2%	-8.6	0.6	-0.8%	4.3	-5.4
CC(C)c1c(C(=O)NCCN2CCOCC2)cnn1-c1nccc(-c2cccs2)n1	-5.7%	x	x	x	x	x
N#Cc1ccc(S(=O)(=O)N2CCCN(c3ccc(C(F)(F)F)cn3)CC2)cc1	-4.9%	-32.1	0.6	0.7%	35.5	18.2
NC(=O)CCCn1c(C(=O)c2cc(Cl)c(N)c(Cl)c2)c2ccc(C(F)(F)F)cc2[n+]1[O-]	0.8%	-85.5*	-0.2	-4.8%	4.4	-6.9
CCc1ccc2nc(N(CCCN(C)C)C(=O)c3ccc(S(=O)(=O)N(C)C4CCCCC4)cc3)sc2c1	-10.9%	-71.9*	7.5	u	-45.3	-2.6
CCCSc1nnc(Cc2cc(=O)[nH]c(=O)[nH]2)n1-c1cc(C)ccc1C	-5.0%	10.1	0.4	-4.1%	-89.0*	-23.6

Screens: PubChem, National Center for Advancing Translational Sciences (NCATS)
